Test results from PubChem BioAssay AID1481 (The Scripps Research Institute Molecular Screening Center, 2009).
Among all 220,000 compounds or so, about 920 (0.42%) were called active. Only a selection was taken, and actives are over-represented in it overall. Unmarked numbers belong to inactive results. No stated cut-off is given here; in the data, active means inhibition above about 15%; inactive means the rest.

Biological target: Transitional endoplasmic reticulum ATPase (Homo sapiens) (UniProt P55072)
Sequence (P55072 whole entry, looked up): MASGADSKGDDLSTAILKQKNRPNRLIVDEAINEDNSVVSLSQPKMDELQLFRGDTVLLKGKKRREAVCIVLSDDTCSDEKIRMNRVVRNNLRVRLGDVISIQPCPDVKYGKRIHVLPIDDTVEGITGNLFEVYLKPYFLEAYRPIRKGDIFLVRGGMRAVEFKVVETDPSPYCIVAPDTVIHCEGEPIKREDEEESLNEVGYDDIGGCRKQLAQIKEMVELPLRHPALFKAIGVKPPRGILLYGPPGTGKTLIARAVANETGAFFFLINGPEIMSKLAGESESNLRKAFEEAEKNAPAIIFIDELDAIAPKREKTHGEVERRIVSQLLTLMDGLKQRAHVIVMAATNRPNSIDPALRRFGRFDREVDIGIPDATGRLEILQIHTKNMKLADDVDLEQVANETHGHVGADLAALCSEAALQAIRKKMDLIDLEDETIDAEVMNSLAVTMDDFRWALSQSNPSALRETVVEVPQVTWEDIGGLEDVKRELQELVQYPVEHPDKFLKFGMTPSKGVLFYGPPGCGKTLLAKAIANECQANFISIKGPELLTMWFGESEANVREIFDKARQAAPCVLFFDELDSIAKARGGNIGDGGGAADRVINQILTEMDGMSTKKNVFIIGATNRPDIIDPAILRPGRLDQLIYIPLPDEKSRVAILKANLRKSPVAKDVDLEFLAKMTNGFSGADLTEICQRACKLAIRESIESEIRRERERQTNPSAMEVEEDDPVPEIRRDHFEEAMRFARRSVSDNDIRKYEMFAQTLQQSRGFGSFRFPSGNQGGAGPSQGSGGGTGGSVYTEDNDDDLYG
Assay: p97 ATP hydrolysis blockers – biochemical, primary screen (AID 1481);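 further: 0% = DMSO vehicle and 100% = wells lacking enzyme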
Settings: recombinant p97 ATPase, Kinase-Glo ATP luminescence, 3 h; at 8 µM; active compounds read high

| SMILES | inhibition |
| --- | --- |
| COc1ccc(NC(=S)Nc2ccccc2Cl)cn1 | 2.95% |
| COCC(C)NCc1cc(Br)ccc1OC (configuration not stated) | 0.25% |
| COc1ccc(C(C(=O)NC2CCCCC2)N(C(=O)CCl)c2ccccc2Cl)cc1 (configuration not stated) | -0.41% |
| CCC1(CC)NC(=O)N(CC(=O)OCC(=O)NC(=O)c2ccccc2)C1=O | -0.8% |
| COc1ccccc1CNC(=O)Cn1c(=O)oc2cc(Cl)ccc21 | -2.55% |
| CC(C)Sc1nnc([C@H](Cc2ccccc2)NC(=O)OC(C)(C)C)o1 | -6.35% |
| O=C(N/N=C/c1ccccc1O)/C(=C/c1ccccc1)CCO | 2.01% |
| Cn1c(=O)c2c(-c3cccc(Br)c3)c(C#N)c(N)nc2n(C)c1=O | 0.09% |
| Cc1cccc2cc(CN(Cc3nnnn3Cc3ccccc3)C3CCCC3)c(=O)[nH]c12 | 1.15% |
| COc1ccccc1CNC(=O)COc1ccc(C)nc1[N+](=O)[O-] | 0.97% |
| NC(N)=N/N=C/c1ccc(Cl)c([N+](=O)[O-])c1 | 4.25% |
| CC(=O)NC1C(OCc2ccccc2)OC(COC(C)=O)C(OC(C)=O)C1OC(C)=O (configuration not stated) | 1.05% |
| O=C(OCC1O[C@@H](OC(=O)c2cc(O)c(O)c(O)c2)[C@@H](OC(=O)c2cc(O)c(O)c(O)c2)[C@@H](OC(=O)c2cc(O)c(O)c(O)c2)[C@@H]1OC(=O)c1cc(O)c(O)c(O)c1)c1cc(O)c(O)c(O)c1 (some centres not stated) | 67% (active) |
| CC(NCc1ccccc1OC1CCCC1)c1ccccc1 (configuration not stated) | 2.88% |
| CCC(C)NC(=O)CSC1=Nc2ccccc2C2=NC(CCC(=O)NCc3ccco3)C(=O)N12 (configuration not stated) | 18.7% (active) |
| O=C(/C=C/Nc1ccc(S(=O)(=O)Nc2cnc3ccccc3n2)cc1)c1cccnc1 | 1.02% |
| NC(=O)Cc1ccc2c(c1)[nH]c1ccccc12 | 2.82% |
| CCC(C)CN1CCC(CO)(Cc2ccccc2Cl)CC1 (configuration not stated) | -5.42% |
| Cc1cc(NC(=O)CCC(=O)N(c2ccccc2)C(C(=O)NC2CCCC2)c2ccncc2)no1 (configuration not stated) | 3.62% |
| COc1ccc(N2CCC(CNC(=S)Nc3c(C)cccc3C)C2)cc1 (configuration not stated) | 1.49% |
| C=CCn1c(N)c(C(=O)OCC(C)C)c2nc3ccccc3nc21 | 21.5% (active) |
| Cn1c(SCC(=O)C(C)(C)C)nnc1-c1ccccn1 | -4.36% |
| N=C1C(c2nc3ccccc3s2)=C(O)CN1NC(=O)c1ccc([N+](=O)[O-])cc1 | 28.3% (active) |
| COc1ccnc(Oc2ccccc2)c1-c1ncn[nH]1 | 2.16% |
| C=CCn1c(SCc2csc(C)n2)nc2scc(-c3ccc(C)o3)c2c1=O | 3.29% |
| O=C(CCc1ccccc1)Nc1nn[nH]n1 | -3.71% |
| CC(CC(=O)Nc1ccccc1)n1ccnc1 (configuration not stated) | -4.72% |
